Screening data as filed in PubChem.
PolyA inh: blocks polyadenylation in yeast reporter cells; S. cerevisiae SKY197-pL101 polyadenylation reporter, beta-gal luminescence; efflux-impaired pdr1/pdr3 knockout yeast; score 100 = 6 SD above DMSO; activity score, % at 12 µM; actives 0.02% (n = 300,000); AID 1875;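 active means lowest replicate activity score at least 50, where 100 means six control SD above control mean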;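 further: yeast exposed to compound for 9 h at 30 °C; higher score means more reporter readthrough which indicates perturbed polyadenylation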
ssDAF12 agonist: activators of S. stercoralis DAF-12 nuclear receptor; HEK293 ssDAF-12/GRIP1 lit1-tk-luc reporter, luminescence; % of 3 µM dafachronic acid response; activation, % at 6.8 µM; actives 1% (n = 370,000);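 active means activation above the mean over all tested compounds plus 3 SD, cut at about 0.9% in these data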
DAX1 inh-1: inhibits human nuclear receptor DAX1; actives 0.99% (n = 340,000); inhibition, % at 6.75 µM; AID 504766; HEK293 Gal4-DAX1 luciferase reporter, luminescence;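 active means inhibition above the mean over all tested compounds plus 3 SD, cut at about 4.2% in these data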;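 further: inhibition shows as a rise in luminescence from relieved DAX1 repression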
Target sequence (P51843 207-470 limits assumed): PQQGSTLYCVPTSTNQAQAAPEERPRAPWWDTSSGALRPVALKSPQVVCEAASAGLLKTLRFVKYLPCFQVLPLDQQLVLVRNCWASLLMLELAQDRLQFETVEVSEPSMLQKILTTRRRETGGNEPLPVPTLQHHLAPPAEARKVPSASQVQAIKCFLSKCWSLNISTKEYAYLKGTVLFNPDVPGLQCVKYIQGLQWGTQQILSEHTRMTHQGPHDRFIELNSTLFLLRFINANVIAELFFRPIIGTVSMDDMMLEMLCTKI
hcDAF-12 act: activates DAF-12 receptor from parasite H. contortus | actives 1.4% (n = 370,000) | AID 652067 | activation, % at 6.8 µM | HEK293 hcDAF-12 lit1-tk-luc reporter, luminescence; 0% DMSO, 100% Δ7-dafachronic acid;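 active means activation above the mean of all tested compounds plus 3 SD, cut at about 5.5% in these data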
DAX1 inh-2: blocks DAX1 repression of SF-1 activated StAR promoter. inhibition, % at 6.8 µM. HEK293T StAR-luciferase reporter, SF-1/DAX-1 repression relief. actives 1.1% (n = 370,000);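 active means inhibition above the mean over all tested compounds plus 3 SD, cut at about 3.6% in these data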;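 further: higher inhibition means more luminescence from relief of DAX-1 repression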
hgDAF12 agonist: hgDAF-12 agonism, primary luciferase screen; AID 687014; HEK293 GAL4-hgDAF12 UAS-luciferase reporter, agonist luminescence; normalized to butyrate control; activation, % at 6.8 µM; actives 1.8% (n = 370,000);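 active means activation above a cutoff set at the mean of all screened compounds plus 3 SD, cut at about 10% in these data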
LXRb hcDAF ctr: counter-screen for hcDAF-12 agonists: agonists of human LXR-beta; 3,400 tested, under 10 active; activation, % at 6.8 µM; shares compounds with hcDAF-12 act; HEK293 Gal4-LXR tk-luc reporter, luminescence, 24 h; normalized: DMSO 0%, positive control 100%;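 active means mean percent activation of the reporter above a cutoff set as the average over tested compounds plus their standard deviation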
hcDAF12 conf: hcDAF-12 agonism, confirmation assay; actives 61% (n = 3,400); HEK293 hcDAF-12 lit1-tk-luc reporter, luminescence; % of Δ7-dafachronic acid response; shares compounds with hcDAF-12 act; activation, % at 6.8 µM; AID 743032;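 active means mean activation across triplicate tests above the threshold derived from the earlier primary screen, cut at about 5.5% in these data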
Hits are given with their value; n = inactive; x = no result shown. An excerpt weighted towards active compounds, which were near 4.1% of everything screened.

SMILES	PolyA inh	ssDAF12 agonist	DAX1 inh-1	hcDAF-12 act	DAX1 inh-2	hgDAF12 agonist	LXRb hcDAF ctr	hcDAF12 conf
O=C(NCc1cc2ccccc2[nH]1)C1CCC(=O)N(CCCN2CCCC2=O)C1 (centres undefined)	n	n	n	6.9	n	n	n	n
Cc1cc(Nc2ccc(OC(F)F)cc2)cc(=O)n1-c1ccc(OC(F)F)cc1	x	n	x	n	n	n	x	x
Cc1ccc(Nc2nc(=O)c3cccnc3s2)cc1	n	1.3	n	11	n	n	n	9.3
Cc1csc(NC(=O)CSc2sc3c(O)cc(=O)[nH]c3c2C#N)n1	n	n	n	6.6	n	n	n	n
O=C(NC(=S)N1CCCc2ccccc21)c1ccc(Cl)cc1	x	n	n	7.9	n	n	n	9.2
COc1ccc(CNc2nc3nc(C)cc(C)n3n2)cc1	n	n	n	n	n	n	x	x
Cc1ccc(NC(=O)CCc2ccccc2)cc1C	x	n	n	n	n	n	x	x
CCN(CC)CC(C)(C)C(=O)/C=C/c1ccc(/C=C/C(=O)C(C)(C)CN(CC)CC)cc1	x	n	n	n	n	n	x	x
C=CCSc1cc(C)nc2c(-c3ccccc3)cnn12	n	2.9	4.9	12	n	12	n	6.9
C[C@@H]1ON(C)[C@H]2C[C@H]3c4cc(N5CCN(C)CC5)ccc4CCN3C[C@@H]12	x	n	x	n	n	n	x	x
Cc1ccc(N=C2NC(=O)/C(=C/C=C/c3ccco3)S2)cc1	n	n	n	7.9	n	n	n	n
N=c1oc2ccccc2cc1-c1nc(-c2ccccc2)cs1	n	1.1	n	11	n	n	n	n
Cc1ccccc1NC(=O)/C(C#N)=C/c1ccc[nH]1	n	n	n	11	n	n	n	8.5
Clc1ccccc1-c1nc(-c2ccc(Br)o2)no1	n	3.5	5.6	15	n	22	n	18
COc1ccc(N2C(=O)[C@@H]3[C@H](C2=O)[C@H](C(=O)c2ccc(OC(C)=O)cc2)N2N=CC=C[C@@H]32)cc1	n	x	x	x	x	x	x	x
Cc1cccc(Nc2nc(-c3cccs3)cs2)n1	n	4.0	4.7	19.5	n	16.9	n	16.9
O=C(C1=C(O)C(=O)N(CCN2CCOCC2)C1c1cccc(F)c1)c1cc2ccccc2o1 (centres undefined)	n	n	n	8.3	n	n	n	n
COc1ccccc1OCC(=O)Nc1ccc2c(c1)OCO2	n	n	n	n	n	n	x	x
Cc1ccc(/C=N/Nc2cccc3cccnc23)c(O)c1	n	n	n	7.5	n	n	n	17.1
CC(CCN1CCC(C(O)(c2ccccc2)c2ccccc2)CC1)Oc1cccc(Br)c1 (centres undefined)	x	n	x	n	n	n	x	x
CC(=O)N=c1sc2c3ccccc3ccc2n1C	n	n	n	7.5	n	n	n	n
CC/C(=N/NC(=O)c1ccc2c(c1)OCO2)c1ccccc1O	n	1.1	4.9	13.7	n	n	n	n
Cn1c(=O)oc2cc(S(=O)(=O)N3CCN(C(=O)C4CCCO4)CC3)ccc21 (centres undefined)	x	n	x	n	n	n	x	x
CCC(C)Nc1nc(-c2c[nH]c3ccccc23)cs1 (centres undefined)	n	n	n	8.8	n	n	n	n
Cc1ccc(-c2nn3c(C)nnc3s2)cc1NC(=O)c1cccs1	n	n	n	n	n	n	x	x
SMILES	PolyA inh	ssDAF12 agonist	DAX1 inh-1	hcDAF-12 act	DAX1 inh-2	hgDAF12 agonist	LXRb hcDAF ctr	hcDAF12 conf
O=C(Nc1ccnn1C1CCN(CC2CC=CCC2)CC1)c1ccccc1 (centres undefined)	n	n	n	n	n	n	x	x
Cc1cc(N)n(-c2ccc(C)c(C)c2)n1	n	n	n	7.1	n	n	n	n
NS(=O)(=O)c1cccc(C(=O)N2CCCc3ccccc32)c1	x	n	n	n	n	n	x	x
CC(=O)N1c2ccccc2C(C)=NCC1C(=O)NC1CCCCC1 (centres undefined)	x	n	x	n	n	n	x	x
CC1CCCCC12NC(=O)N(CC(=O)NCc1cccs1)C2=O (centres undefined)	x	n	n	n	n	n	x	x
O=c1[nH][nH]c2c1[C@H](CCc1cccc(Cl)c1)O[C@H](C1CC1)C2	x	n	x	n	n	n	x	x
c1nc(NCC2CCCCO2)c2cc(-c3ccc4c(c3)OCO4)ccc2n1 (centres undefined)	x	n	x	6.9	x	n	n	n
CN(C)c1nc(C(=O)Nc2ccccc2)nc(N(C)C)n1	n	n	n	6.7	n	n	n	n
CCCCN1CCCCC1(C)C(=O)NCc1ccc2c(c1)OCO2 (centres undefined)	x	n	x	n	n	n	x	x
CN[C@H]1C[C@H]2c3[nH]c4c(-c5cccc(C)c5)cccc4c3CCN2C[C@H]1[C@H](C)O	x	n	x	n	n	n	x	x
Cc1sc(NC(=O)c2ccco2)c(CN2CCCCC2)c1C	n	n	n	n	n	n	x	x
Cc1cc(SCC(=O)c2cccs2)nc2ccccc12	n	n	n	8.8	n	n	n	n
C#CCn1c2ccccc2c2nc3ccccc3nc21	n	n	n	7.1	n	n	n	n
COc1ccc(NC(=O)c2sc3nc(C)cc(C)c3c2N)cc1	n	n	n	n	n	n	x	x
O=C(c1ccccc1)c1ccc(O)cc1O	n	n	n	n	n	n	x	x
c1cnc(SCC2CCCCC2)c(-c2nc3ccccc3[nH]2)c1	x	n	x	n	n	n	x	x
Nc1ccccc1Sc1c[nH]c2ccccc12	n	n	n	6.8	n	n	n	n
COc1ccc(-c2csc(NC(=O)c3nc(-c4ccccc4)oc3C)n2)cc1	n	n	n	n	n	n	x	x
CSc1ccccc1NC(=O)c1cc(C)on1	n	n	n	n	n	n	x	x
COc1ccc(-c2cc(-c3ccc(C)cc3)n[nH]2)c(O)c1	n	n	5.8	6.9	n	13	n	n
